Test systems include HCT-15 colon; HT29 colon; SNB-19 CNS; U251 CNS; PC-3 prostate; SK-MEL-5 melanoma; UACC-62 melanoma; LOX IMVI melanoma; SK-MEL-28 melanoma; SK-MEL-2 melanoma; EKVX NSCLC; SN12C renal; UO-31 renal; TK-10 renal; CAKI-1 renal; A498 renal; HL-60(TB) leukemia; MOLT-4 leukemia; SR leukemia.
Experiment in all cases: NCI-60 one-dose screen, 48 h (100 = growth as untreated, 0 = no growth, -100 = all killed)
The subject of the next experiment is SNB-75 CNS. The conditions noted are these: 10 µM unless noted.

Values joined by “and” are separate entries in the source; they are usually repeats but may differ in a detail not shown here. Identical values can stand only once. About 83,000 compounds went through this panel and 20% of them were active in at least one assay; those are over-represented in the sample as a whole.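 For each line, cells grew in 96-well plates with the test compound present at a single concentration for 48 hours.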 Active and inactive are the calls of the source. How the source made its calls: active means growth percent below 10; inactive means the rest.

Regarding `COc1cccc2c1cc([N+](=O)[O-])c1c(C(=O)O)cc3c(c12)OCO3`, the growth was 69.3% (inactive) and 105% (inactive) in the experiment with HCT-15 colon (10 µM unless noted); 0.29% (active) and -24.5% (active) in the experiment on HT29 colon (10 µM unless noted); 79.4% (inactive) and 106% (inactive) in the experiment with SNB-75 CNS; 79.3% (inactive) and 97.7% (inactive) in the experiment with SNB-19 CNS (10 µM unless noted); 60.2% (inactive) and 96.7% (inactive) with U251 CNS (10 µM unless noted); 77.3% (inactive) and 73.7% (inactive) in the experiment on PC-3 prostate (10 µM unless noted). Moreover, the growth in the experiment on SK-MEL-5 melanoma (10 µM unless noted) was 78.9% (inactive) and 104% (inactive); in the experiment with UACC-62 melanoma (10 µM), 84.3% (inactive) and 96.5% (inactive); with UACC-62 melanoma (100 µM), -19.4% (active) and 0.694% (active); in the experiment with LOX IMVI melanoma (10 µM unless noted), 70.4% (inactive) and 99.2% (inactive); in the experiment with SK-MEL-28 melanoma (10 µM) it was 99.8% (inactive); in the experiment with SK-MEL-2 melanoma (10 µM unless noted), 94.4% (inactive) and 104% (inactive). Further, the growth is 84.3% (inactive) and 111% (inactive) with EKVX NSCLC (10 µM unless noted); 65.1% (inactive) and 113% (inactive) with SN12C renal (10 µM unless noted); 76.5% (inactive) and 87.8% (inactive) in the experiment on UO-31 renal (10 µM unless noted); 30.8% (inactive) and 99.6% (inactive) with TK-10 renal (10 µM); -10.4% (active) and -42.6% (active) in the experiment on TK-10 renal (100 µM); 9.19% (active) and 88% (inactive) in the experiment on CAKI-1 renal (10 µM unless noted). Also, the growth is 87.2% (inactive) and 107% (inactive) in the experiment on A498 renal (10 µM unless noted); 41.6% (inactive) and 79.4% (inactive) in the experiment with HL-60(TB) leukemia (10 µM unless noted); 35.7% (inactive) and 95.9% (inactive) in the experiment on MOLT-4 leukemia (10 µM unless noted); 28.1% (inactive) and 76.3% (inactive) with SR leukemia (10 µM unless noted).

Consider `CC[C@@]1(O)C[C@H](OC2CC(N(C)C)C(O)C(C)O2)c2c(O)c3c(c(O)c2[C@H]1OC1CC(N(C)C)C(O)C(C)O1)C(=O)c1cccc(O)c1C3=O` (some centres undefined), for which the growth with HCT-15 colon (10 µM unless noted) is -49.7% (active); in the experiment with HT29 colon (10 µM unless noted), -39% (active); with SNB-75 CNS, -94.6% (active); with SNB-19 CNS (10 µM unless noted), 5.62% (active); in the experiment with U251 CNS (10 µM unless noted), -21.9% (active); in the experiment with PC-3 prostate (10 µM unless noted) it was -61.8% (active). For the same compound, the growth with SK-MEL-5 melanoma (10 µM unless noted) is -89% (active); in the experiment on UACC-62 melanoma (10 µM), -63.2% (active); in the experiment on LOX IMVI melanoma (10 µM unless noted) it was -36.2% (active); in the experiment with SK-MEL-2 melanoma (10 µM unless noted), -54.5% (active); in the experiment with EKVX NSCLC (10 µM unless noted), 4.27% (active); in the experiment on SN12C renal (10 µM unless noted), 11.4% (inactive). Further, the growth is -33.9% (active) in the experiment on UO-31 renal (10 µM unless noted); -24.9% (active) with TK-10 renal (10 µM); -9.18% (active) in the experiment with CAKI-1 renal (10 µM unless noted); -68% (active) in the experiment with A498 renal (10 µM unless noted); -34.3% (active) in the experiment with HL-60(TB) leukemia (10 µM unless noted); -10.5% (active) in the experiment with MOLT-4 leukemia (10 µM unless noted). In addition, in the experiment with SR leukemia (10 µM unless noted), the growth was -7.1% (active).

Take `Cc1c(N)nc([C@H](CC(N)=O)NC[C@H](N)C(N)=O)nc1C(=O)N[C@H](C(=O)N[C@H](C)[C@@H](O)[C@H](C)C(=O)N[C@H](C(=O)NCCc1nc(-c2nc(C(=O)NCCC[S+](C)C)cs2)cs1)[C@@H](C)O)C(OC1OC(CO)C(O)C(O)C1OC1OC(CO)C(O)C(OC(N)=O)C1O)c1cnc[nH]1` (some centres undefined): the growth was 67.8% [2.5 µM] (inactive) in the experiment with HCT-15 colon (10 µM unless noted); 77.9% [2.5 µM] (inactive) in the experiment with HT29 colon (10 µM unless noted); 40.6% [2.5 µM] (inactive) with SNB-75 CNS; 74.2% [2.5 µM] (inactive) in the experiment with SNB-19 CNS (10 µM unless noted); 58.4% [2.5 µM] (inactive) in the experiment with U251 CNS (10 µM unless noted); 60.5% [2.5 µM] (inactive) in the experiment with PC-3 prostate (10 µM unless noted). Also, the growth with SK-MEL-5 melanoma (10 µM unless noted) was 34.1% [2.5 µM] (inactive); with UACC-62 melanoma (2.5 µM), 43.8% (inactive); in the experiment on UACC-62 melanoma (25 µM) it was -42.5% (active) and -100% (active); with LOX IMVI melanoma (10 µM unless noted), 14.3% [2.5 µM] (inactive); with SK-MEL-2 melanoma (10 µM unless noted), 125% [2.5 µM] (inactive); in the experiment with EKVX NSCLC (10 µM unless noted), 103% [2.5 µM] (inactive). For the same compound, the growth in the experiment on SN12C renal (10 µM unless noted) was 52.2% [2.5 µM] (inactive); with UO-31 renal (10 µM unless noted) it was 39.9% [2.5 µM] (inactive); in the experiment with TK-10 renal (2.5 µM), 89.5% (inactive); with TK-10 renal (25 µM), 42.4% (inactive) and -73.8% (active); in the experiment on CAKI-1 renal (10 µM unless noted), 26.4% [2.5 µM] (inactive); with A498 renal (10 µM unless noted), 84.1% [2.5 µM] (inactive). For the same compound, the growth in the experiment on HL-60(TB) leukemia (10 µM unless noted) is 81.8% [2.5 µM] (inactive); in the experiment on MOLT-4 leukemia (10 µM unless noted) it was 67.1% [2.5 µM] (inactive); with SR leukemia (10 µM unless noted), -4.59% [2.5 µM] (active).

For `S=C(SSC(=S)N1CCCCC1)N1CCCCC1`, the growth in the experiment with HCT-15 colon (10 µM) was 90.1% (inactive); in the experiment with HCT-15 colon (100 µM) it was 5.6% (active); with HT29 colon (10 µM), 104% (inactive); in the experiment on HT29 colon (100 µM), -61.4% (active); in the experiment on SNB-75 CNS, 50.5% [100 µM] (inactive); in the experiment with SNB-19 CNS (10 µM) it was 92.8% (inactive). Also, the growth with SNB-19 CNS (100 µM) was 56.5% (inactive); in the experiment with U251 CNS (10 µM), 88% (inactive); in the experiment with U251 CNS (100 µM), -43.7% (active); with PC-3 prostate (10 µM), 83.6% (inactive); in the experiment on PC-3 prostate (100 µM), 18% (inactive); with SK-MEL-5 melanoma (10 µM) it was 93.9% (inactive). Moreover, the growth in the experiment on SK-MEL-5 melanoma (100 µM) was -18% (active); in the experiment with UACC-62 melanoma (10 µM), 96.7% (inactive); in the experiment with UACC-62 melanoma (100 µM), 2.29% (active); with LOX IMVI melanoma (10 µM), 87.1% (inactive); with LOX IMVI melanoma (100 µM), -45.9% (active); in the experiment on SK-MEL-28 melanoma (10 µM), 105% (inactive). Also, the growth with SK-MEL-28 melanoma (100 µM) is -41.6% (active); with SK-MEL-2 melanoma (10 µM), 102% (inactive); in the experiment on SK-MEL-2 melanoma (100 µM), 2.78% (active); in the experiment with EKVX NSCLC (10 µM), 104% (inactive); in the experiment with EKVX NSCLC (100 µM) it was -23.3% (active); in the experiment on SN12C renal (10 µM) it was 96.1% (inactive). Moreover, the growth with SN12C renal (100 µM) is -42.3% (active); in the experiment with UO-31 renal (10 µM), 102% (inactive); with UO-31 renal (100 µM), -12.3% (active); in the experiment with TK-10 renal (10 µM), 109% (inactive); in the experiment on TK-10 renal (100 µM), -61.8% (active); in the experiment with CAKI-1 renal (10 µM), 95.6% (inactive). The growth in the experiment on CAKI-1 renal (100 µM) is -77.7% (active); in the experiment on A498 renal (10 µM), 105% (inactive); in the experiment with A498 renal (100 µM) it was 72.4% (inactive); with HL-60(TB) leukemia (10 µM), 86.4% (inactive); in the experiment with HL-60(TB) leukemia (100 µM), 14.7% (inactive); with MOLT-4 leukemia (10 µM) it was 85% (inactive). Further, the growth with MOLT-4 leukemia (100 µM) is 0.424% (active); in the experiment with SR leukemia (10 µM), 86.2% (inactive); with SR leukemia (100 µM) it was -8.68% (active).

For the compound `C[C@H]1CCC/C=C/[C@@H]2C[C@H](O)C[C@H]2[C@H](O)/C=C/C(=O)O1`, the growth is -28.2% (active) with HCT-15 colon (10 µM unless noted); -53.5% (active) with HT29 colon (10 µM unless noted); -19.7% (active) in the experiment with SNB-75 CNS; 38.3% (inactive) in the experiment with SNB-19 CNS (10 µM unless noted); 20.6% (inactive) in the experiment on U251 CNS (10 µM unless noted); -14.6% (active) in the experiment with PC-3 prostate (10 µM unless noted). Moreover, the growth in the experiment on SK-MEL-5 melanoma (10 µM unless noted) was -96.7% (active); in the experiment with UACC-62 melanoma (10 µM) it was 20.9% (inactive); in the experiment on LOX IMVI melanoma (10 µM unless noted), -69.4% (active); in the experiment with SK-MEL-2 melanoma (10 µM unless noted), -21.5% (active); in the experiment with EKVX NSCLC (10 µM unless noted) it was 11.1% (inactive); in the experiment with SN12C renal (10 µM unless noted) it was 19.8% (inactive). Further, the growth in the experiment with UO-31 renal (10 µM unless noted) was -22.9% (active); with TK-10 renal (10 µM), -31.1% (active); in the experiment with CAKI-1 renal (10 µM unless noted), -2.67% (active); in the experiment on A498 renal (10 µM unless noted), -37.1% (active); in the experiment with HL-60(TB) leukemia (10 µM unless noted), -22.5% (active); in the experiment on MOLT-4 leukemia (10 µM unless noted), -7.93% (active). Besides, the growth in the experiment with SR leukemia (10 µM unless noted) is -6.07% (active).

As to `C[C@]12CC[C@H](O)CC1=CC[C@@H]1[C@@H]2CC[C@]2(C)C(=O)CC[C@@H]12`, the growth is 99.7% (inactive) with HCT-15 colon (10 µM unless noted); 81.5% (inactive) in the experiment on HT29 colon (10 µM unless noted); 71.6% (inactive) in the experiment on SNB-75 CNS; 95% (inactive) in the experiment on SNB-19 CNS (10 µM unless noted); 101% (inactive) in the experiment on U251 CNS (10 µM unless noted); 79.2% (inactive) in the experiment with PC-3 prostate (10 µM unless noted). Further, the growth in the experiment on SK-MEL-5 melanoma (10 µM unless noted) was 92.9% (inactive); in the experiment on UACC-62 melanoma (10 µM), 92.9% (inactive); in the experiment with LOX IMVI melanoma (10 µM unless noted), 102% (inactive); with SK-MEL-2 melanoma (10 µM unless noted), 95.3% (inactive); in the experiment with EKVX NSCLC (10 µM unless noted) it was 85.7% (inactive); in the experiment on SN12C renal (10 µM unless noted) it was 106% (inactive). The growth in the experiment with UO-31 renal (10 µM unless noted) was 80.6% (inactive); with TK-10 renal (10 µM), 96.2% (inactive); in the experiment with CAKI-1 renal (10 µM unless noted), 87.3% (inactive); in the experiment on A498 renal (10 µM unless noted), 92% (inactive); in the experiment with HL-60(TB) leukemia (10 µM unless noted), 85% (inactive); in the experiment on MOLT-4 leukemia (10 µM unless noted), 89% (inactive). Further, in the experiment on SR leukemia (10 µM unless noted), the growth was -4.91% (active).

Values taken from PubChem BioAssay (NCI).
